Records with an inconclusive call do not appear. Where a call stands in place of a potency, no number is given. Activity calls are given as the source filed them. The call rests on the fitted dose curve; in most records, active means well fitted inhibition curve with a large enough effect; inconclusive means small, poorly fitted or top-dose-only effect; inactive means flat fitted curve, though single readings scatter.
Target: Calcium and integrin-binding protein 1 (Homo sapiens) (UniProt Q99828)
Sequence (Q99828 whole entry, looked up): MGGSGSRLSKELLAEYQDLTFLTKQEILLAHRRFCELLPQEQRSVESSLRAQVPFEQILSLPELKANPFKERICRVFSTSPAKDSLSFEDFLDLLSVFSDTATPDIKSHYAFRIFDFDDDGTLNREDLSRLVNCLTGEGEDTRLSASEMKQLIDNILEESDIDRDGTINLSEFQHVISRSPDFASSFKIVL
Assay: Primary qHTS for Identification of Calcium Integrin Binding Protein 1 (CIB1) Competitor (AID 1508620);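 further: GST tagged CIB1 binding a fluorescein labelled alphaIIb integrin peptide tracer; top concentration of the series differs between compounds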
Conditions: CIB1-GST / FITC-alphaIIb peptide fluorescence polarization; series mostly up to 114 µM
In short: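 CIB1-GST (1 uM final) and compound incubated 15 min at room temperature before adding FITC-alphaIIb peptide tracer (100 nM final). Competition for binding read by fluorescence polarization (ex 480, em 540) after another 15 min at room temperature.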

| Compound | Potency |
| --- | --- |
| O=C(Cc1ccc(Cl)c(Cl)c1)Nc1ccc(S(=O)(=O)Nc2ccccc2)cc1 | inactive |
| N#Cc1c(-c2ccc(O)cc2)no[n+]1[O-] | inactive |
| Cc1ccc(S(=O)(=O)NC(N)=NCCC[C@@H](N)C(=O)Nc2cc(C(F)(F)F)ccc2Cl)cc1 | inactive |
| COc1cncc(NC(=O)c2cccs2)c1 | inactive |
| Cc1cccc(CNc2ncnc3ccc(-c4cccc(C)c4)cc23)c1 | inactive |
| Cc1cccc(C(=O)NC2CCN(C#N)CC2)c1 | inactive |
| Fc1cc(Nc2nc(-c3ccncc3)nc3ccccc23)ccc1-c1cccc(OC(F)F)c1 | inactive |
| CS(=O)(=O)c1ccccc1-c1csc(N2CCC(C(N)=O)CC2)n1 | inactive |
| Cc1cc(C)nc(NC(=S)N2CCN(c3nc4ccccc4s3)CC2)c1 | inactive |
| N#Cc1ccc(OC2=NS(=O)(=O)c3ccccc32)cc1 | inactive |
| O=C(Nc1ccc2ccccc2c1)Nc1nnc(-c2ccccc2Cl)s1 | inactive |
| CNC(=O)c1cnn2c(C)cc(C)nc12 | inactive |
| COc1cccc(NC(=S)N2CCN(c3ccc(C(F)(F)F)cc3[N+](=O)[O-])CC2)n1 | inactive |
| O=S(=O)(c1ccc2c(c1)OCCO2)N1CCN(S(=O)(=O)c2ccc3c(c2)OCCO3)CC1 | inactive |
| O=[S+]([O-])(NCC#CCSc1nnc(-c2cccc3ccccc23)o1)c1ccc(F)cc1 | inactive |
| N#Cc1c(-c2ccco2)no[n+]1[O-] | inactive |
| COc1cccc(OC)c1C1=Nn2c(nnc2-c2ccccc2O)SC1 | inactive |
| c1ccc(CNc2nc(-c3cccs3)nc3ccccc23)cc1 | inactive |

Source: PubChem BioAssay (NCATS)
